Pf growth 96h: Primary qHTS for delayed death inhibitors of the malarial parasite plastid, 96 hour incubation; Potency, µM (titrated, usually from 28.7 µM), usual class: inhibitors; P. falciparum luciferase reporter growth, 96 h; 320,000 compounds, 6.9% hits; AID 504834, 2011
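Two parasite generations (96 h, 37 C, 5% CO2) of compound exposure in infected erythrocytes (0.05% parasitemia, 2% hematocrit). Luciferase-reporter P. falciparum; decreased luminescence indicates inhibited growth, aimed at apicoplast-acting delayed death.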
Pf growth 48h: Primary qHTS for delayed death inhibitors of the malarial parasite plastid, 48 hour incubation. 310,000 compounds, 5.9% hits. P. falciparum luciferase growth in erythrocytes, 48 h. AID 504832, 2011. Potency, µM (series often up to 28.7 µM), most hits filed as inhibitors
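A one-generation exposure of luciferase-tagged malaria parasites in RPMI 1640/Albumax erythrocyte culture, 37 C and 5% CO2. Inhibition is inferred from decreased luminescence after adding detection reagent.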
NS1 inh: qHTS Assay for Inhibitors of Influenza NS1 Protein Function | 270,000 compounds, 0.4% hits | AID 2326, 2010 | Potency, µM (highest dose often 46.1 µM); calls by dose curve; further: actives are rising curves; nearly all actives have a fitted effect of over 50% in size
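Read-out: OD600 growth recovery of NS1-expressing budding yeast. Cells grown overnight at 30C in -URA glucose medium, washed, resuspended and diluted 1:100 in 2% galactose assay medium, pH 6.0. Same strain lacking NS1 served as positive control.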
Sm TGR block: qHTS Assay for the Inhibitors of Schistosoma Mansoni Peroxiredoxins. Schistosoma mansoni thioredoxin glutathione reductase (TGR), Q962Y6. purified TGR, DTNB reduction, TNB absorbance 405 nm. Potency, µM (titrated, usually from 114 µM), most hits filed as inhibitors. 360,000 compounds, 3% hits; further: nearly all actives have a fitted effect of over 60% in size
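TGR 20 nM + NADPH 100 uM (dispensed conc.), cpd preinc 15 min RT; start with NADPH (500 uM addition) then DTNB (15 mM addition). Kinetic TNB absorbance, 405 nm filter. Four-parameter Hill fit across titration.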
Shiga toxin inh: A qHTS for Small Molecule Inhibitors of Shiga Toxin; Vero cells, Shiga toxin protein synthesis inhibition reporter; inhibition, % at 38.7 µM; 290,000 compounds, 9.2% hits; AID 2315, 2010; in the data active means inhibition mostly above about 28%, no sharp cut-off; inactive means mostly below about 43%
Cycloheximide cs: Cycloheximide Counterscreen for Small Molecule Inhibitors of Shiga Toxin | 300,000 compounds, 12% hits | cell reporter, cycloheximide protein synthesis inhibition counterscreen | max response, %; in the data active means max response mostly above about 13%, no sharp cut-off; inactive means mostly below about 14%; further: read at 38.3 µM for the half of the compounds with a filed dose
NS1 inh valid: Assay for Inhibitors of Influenza NS1 Protein Function: Hit Validation; shares compounds with NS1 inh; influenza NS1 function cell assay, 15-point titration; activity change, negative = inhibition, % at 32.9 µM; 1,400 tested, under 10 active; AID 492980, 2010; calls by dose curve
PR8 titer: Assay for Inhibitors of Influenza NS1 Protein Function: Influenza virus replication assay in MDCK cells infected with virus A/PR/8/34; shares compounds with NS1 inh; MDCK infected influenza A/PR/8/34, virus titer TCID50; hits give low values; AID 504647, 2011; 95 compounds, 30% hits; virus titer (log TCID50), log10 TCID50 at 5 µM; call rule not given here
Each line names hits and unclear results; the compound was inactive in the other large screens (follow-up assays come after a bar, where shown). An excerpt weighted towards active compounds, which were near 21% of everything screened. Unless noted, the call rests on the fitted dose curve; in most records, active means well fitted curve in the direction sought with a large enough effect; inconclusive means small, poorly fitted or top-dose-only effect, or another doubt; inactive means no such curve, though single readings can be large; an effect the other way counts as inactive or inconclusive.

CCc1cc(-c2nc(N)ncc2-c2ccc(Br)cc2)c(O)cc1OC	none
CCc1nnc(NC(=O)C2CCCN2C(=O)Nc2ccc(C)cc2)s1 (centres undefined)	none
Cc1ccc(NC(=O)CSc2nnc(-c3cnccn3)n2-c2ccccc2)cc1	Pf growth 96h inconclusive, Pf growth 48h inconclusive
Cc1ccc(NS(=O)(=O)c2cccc(C(=O)NCCc3c[nH]c4ccccc34)c2)c(C)c1	Pf growth 96h inconclusive, Pf growth 48h inconclusive, NS1 inh 11µM | NS1 inh valid inactive
Cc1csc(C(C)N(C)C(=O)CCc2nnc(CCc3ccccc3)o2)n1 (centres undefined)	Pf growth 96h inconclusive
CSc1nnc(NC(=O)C2CCCCC2)s1	Pf growth 96h inconclusive
Cc1ccc(-c2ccc(/C=N/NC(=O)Cc3nnc(N)s3)o2)cc1Cl	NS1 inh inconclusive | NS1 inh valid inactive
COc1ccc(C2=Nc3cccc4cccc(c34)N2)cc1	Pf growth 96h inconclusive, NS1 inh 3.55µM, Sm TGR block 50.1µM | NS1 inh valid inactive
COc1ccc(C2NC(=O)NC(C)=C2C(=O)OC2CCC(C)CC2)cc1 (centres undefined)	Pf growth 96h inconclusive, NS1 inh inconclusive | NS1 inh valid inactive
CC(C)CC(C(=O)Nc1oc(-c2ccco2)c(-c2ccco2)c1C#N)N1C(=O)c2ccccc2C1=O (centres undefined)	Pf growth 96h inconclusive, Pf growth 48h inconclusive, NS1 inh 10µM, Sm TGR block 56.2µM | NS1 inh valid inactive | PR8 titer inactive
CC1CN(C)C(c2ccccc2)C(C)C12NC(=O)NC2=O (centres undefined)	NS1 inh inconclusive | NS1 inh valid inactive
C[C@H]1[C@H](C)OC(=O)C[C@H](O)C[C@H](O)C[C@H](O)CC[C@H](O)[C@H](O)CC(=O)C[C@H](O)[C@H](C(=O)O)[C@H](O)C[C@H](O[C@@H]2O[C@@H](C)[C@H](O)[C@@H](N)[C@@H]2O)C=CC=CC=CC=CCCC=CC=C[C@@](C)(O)[C@H]1O	none (no result: Pf growth 96h, Pf growth 48h, Sm TGR block, Shiga toxin inh, Cycloheximide cs)
O=C(O)CNC(=O)c1ccc2c(c1)OCCO2	Pf growth 96h inconclusive
CC(=O)Nc1ccc(S(=O)(=O)N(C)CC(=O)OC2CCCCC2=O)cc1 (centres undefined)	Sm TGR block inconclusive (no result: NS1 inh, Shiga toxin inh, Cycloheximide cs)
Cc1cccc(S(=O)(=O)c2cn(Cc3ccccc3)c3cc(N4CCCCC4)c(F)cc3c2=O)c1	none (no result: Pf growth 96h, Pf growth 48h, NS1 inh, Shiga toxin inh, Cycloheximide cs)
COc1ccc2c(c1)N(S(=O)(=O)c1ccccc1)CCC2=O	none
Cc1cccc(-n2ncc3c(=O)[nH]c(SCC(=O)NCCC4=CCCCC4)nc32)c1	Pf growth 96h inconclusive (no result: NS1 inh, Shiga toxin inh, Cycloheximide cs)
CCCc1cc(=O)oc2cc(OCC(=O)N3CCC(C(=O)O)(c4ccccc4)CC3)ccc12	Pf growth 96h inconclusive, Pf growth 48h inconclusive, NS1 inh 11µM | NS1 inh valid inconclusive
CCOC(=O)c1c(S(=O)(=O)N2CCCC(C(=O)Nc3cccc(CC)c3)C2)c(C)n(CC)c1C (centres undefined)	none (no result: Pf growth 96h, Pf growth 48h, NS1 inh, Shiga toxin inh, Cycloheximide cs)
C/C=C\C=C/C(=O)Nc1cccc(C2=NOC3(C2)C[C@@H](C(N)=O)N(C(=O)c2ccccc2)C3)c1 (some centres undefined)	Pf growth 96h inconclusive, NS1 inh 1µM, Sm TGR block 3.16µM | NS1 inh valid inactive
CCCC(C)NC(=O)c1ccc2[nH]c3c(c2c1)CC(C)CC3 (centres undefined)	Pf growth 96h 3.3µM, Pf growth 48h 4.7µM, NS1 inh 11µM, Cycloheximide cs 28 | NS1 inh valid inactive
O=C1CSC(=S)N1/N=C/c1cccnc1	NS1 inh 1.1µM, Sm TGR block 6.3µM | NS1 inh valid inactive
Cc1nc(NC(=O)c2ccccc2)sc1-c1csc(Nc2ccc(Cl)cc2)n1	Pf growth 96h 10.4µM, Pf growth 48h inconclusive, NS1 inh 5.01µM | NS1 inh valid inactive
O=S(=O)(Nc1ccc(Cl)cn1)c1cccs1	none
CCN(CC)CCCN1C=C2C(=O)C(C)(OC(=O)C3CCCC3)C(=O)C(c3ccccc3)=C2C=C1CCCC(=O)OC (centres undefined)	Pf growth 96h inconclusive, Pf growth 48h inconclusive, Sm TGR block inconclusive
COc1ccc(C(=O)CSc2nnc(-c3ccccn3)n2Cc2ccco2)cc1	Pf growth 96h inconclusive, Pf growth 48h inconclusive, NS1 inh inconclusive, Sm TGR block 50µM | NS1 inh valid inactive
CCCOc1ccc(/C(O)=C2/C(=O)C(=O)N(c3cc(C)on3)C2c2ccc(C(=O)OC)cc2)cc1 (centres undefined)	NS1 inh 10µM | NS1 inh valid inactive
COc1ccc(C2NC(C(=O)O)Cc3c2[nH]c2ccccc32)cc1OC (centres undefined)	NS1 inh inconclusive (no result: Pf growth 96h) | NS1 inh valid inactive
CCCCCn1c(CN2CCN(C(=O)OCC)CC2)nc2c1c(=O)[nH]c(=O)n2C	Pf growth 96h inconclusive
COC(=O)c1sc2cccc(F)c2c1S(=O)(=O)N1CCN(c2cccc(OC)c2)CC1	none (no result: Pf growth 96h, Pf growth 48h, NS1 inh, Shiga toxin inh, Cycloheximide cs)
COc1ccc(-n2cc(CNCCc3ncc(C)[nH]3)c(-c3ccccc3Cl)n2)cc1	Pf growth 96h inconclusive, Sm TGR block inconclusive
COc1ccc2nc(SCC(=O)Nc3ccccc3)[nH]c2c1	NS1 inh inconclusive | NS1 inh valid inactive
CCOC(=O)c1ccc(-n2c(O)c(/C=N/NC(=O)C3COc4ccccc4O3)c3ccccc3c2=O)cc1 (centres undefined)	NS1 inh 8.91µM | NS1 inh valid inactive
CCCCCCC1C(C#N)=C(N)OC2=C1C(=O)CC(C)(C)C2 (centres undefined)	none
O=c1ccc(Cl)n[nH]1	NS1 inh 7.9µM | NS1 inh valid inactive
O=C(CSc1nc(C2CC2)nc2ccccc12)Nc1ccccc1N1CCOCC1	Pf growth 48h inconclusive (no result: Sm TGR block)
Cc1ccc(NC(=O)CC2SC(=O)NC2=O)cc1 (centres undefined)	NS1 inh 6.3µM | NS1 inh valid inactive
COc1cccc(NC(=O)CN(C)C(=O)Cn2cnc3ccccc3c2=O)c1	none (no result: NS1 inh, Shiga toxin inh, Cycloheximide cs)
COc1ccc(C2NC(=O)NC(C)=C2C(=O)OC2CCCC(C)C2)cc1 (centres undefined)	Pf growth 96h inconclusive (no result: Shiga toxin inh)
CC1(C)OC(=O)C(=CNc2ccccc2)C(=O)O1	none
O=C(O)CC/C(=C\c1cccc(NC(=O)c2ccccc2Cl)c1)c1nc2ccccc2s1	NS1 inh inconclusive | NS1 inh valid inactive
C=C1C(=O)C=C[C@]2(C)C[C@@H]3OC(=O)[C@](C)(O)[C@H]3C[C@@H]12	Pf growth 96h 15µM, Pf growth 48h 12µM, NS1 inh inconclusive, Shiga toxin inh 63, Cycloheximide cs 35 | NS1 inh valid inactive
